From the supplement of paper PMC8371130
Where a name gives a salt, the structure may show the parent alone.

System: HL-1
Experiment: relative cell viability (CellTiter-Glo) vs DMSO control (% of DMSO control); higher = more viable cells
In short: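 Compounds at 40, 200, 1000 or 5000 nM in 0.01% DMSO were added to HL-1 mouse atrial cardiomyocytes plated at 1000 cells per well in 384-well plates. The next day, cells were exposed to 1% O2 for 48 h and then reoxygenated for 24 h, or left in normoxia for the same time. Viability was read with CellTiter-Glo luminescence and normalised to vehicle-treated controls.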

[1] = oxygen condition: hypoxia 48 h (1% O2) + reoxygenation 24 h, 40 nM
[2] = oxygen condition: hypoxia 48 h (1% O2) + reoxygenation 24 h, 200 nM
[3] = oxygen condition: hypoxia 48 h (1% O2) + reoxygenation 24 h, 1000 nM
[4] = oxygen condition: hypoxia 48 h (1% O2) + reoxygenation 24 h, 5000 nM
[5] = oxygen condition: normoxia 72 h, 40 nM
[6] = oxygen condition: normoxia 72 h, 200 nM
[7] = oxygen condition: normoxia 72 h, 1000 nM
[8] = oxygen condition: normoxia 72 h, 5000 nM

| Structure (SMILES) | relative cell viability [1] | relative cell viability [2] | relative cell viability [3] | relative cell viability [4] | relative cell viability [5] | relative cell viability [6] | relative cell viability [7] | relative cell viability [8] |
| --- | --- | --- | --- | --- | --- | --- | --- | --- |
| CCCc1nc(C(C)(C)O)c(C(=O)OCc2oc(=O)oc2C)n1Cc1ccc(-c2ccccc2-c2nnn[nH]2)cc1 [Olmesartan medoxomil] | 93.8 | 99.2 | 94.7 | 105 | 97 | 98.2 | 96.7 | 95.7 |
| NC(=O)OCC(COC(N)=O)c1ccccc1 [Felbamate] | 101 | 106 | 96.3 | 110 | 110 | 107 | 105 | 110 |
| CCCCc1oc2ccc(NS(C)(=O)=O)cc2c1C(=O)c1ccc(OCCCN(CCCC)CCCC)cc1 [Dronedarone HCl] | 99.9 | 99.6 | 102 | 105 | 99.8 | 110 | 102 | 95 |
| CCCC(=O)OCOC(=O)C1=C(C)NC(C)=C(C(=O)OC)C1c1cccc(Cl)c1Cl (configuration not stated) [Cleviprex] | 106 | 90.5 | 93.1 | 98 | 91.9 | 91.8 | 96.5 | 96.4 |
| Nc1nc(N)nc(-c2cc(Cl)ccc2Cl)n1 [Irsogladine] | 101 | 104 | 107 | 109 | 98.2 | 104 | 108 | 107 |
| C=C1CC[C@H](O)C/C1=C/C=C1\CCC[C@]2(C)[C@@H]([C@H](C)/C=C/[C@H](C)C(C)C)CC[C@@H]12 [Vitamin D2] | 102 | 99.8 | 111 | 112 | 107 | 105 | 109 | 110 |
| N[C@@H](CSCCCO)C(=O)O [Fudosteine] | 105 | 105 | 109 | 111 | 106 | 109 | 104 | 115 |
| CNC(=O)c1cc(Oc2ccc(NC(=O)Nc3ccc(Cl)c(C(F)(F)F)c3)cc2)ccn1 [Sorafenib] | 104 | 105 | 116 | 114 | 109 | 101 | 118 | 114 |
| NS(=O)(=O)c1cc(C(=O)O)c(NCc2ccco2)cc1Cl [Furosemide] | 116 | 105 | 108 | 112 | 106 | 101 | 111 | 106 |
| CCC(=O)O[C@]1(C(=O)CCl)[C@@H](C)C[C@H]2[C@@H]3CCC4=CC(=O)C=C[C@]4(C)[C@@]3(F)[C@@H](O)C[C@@]21C [Clobetasol propionate] | 98.2 | 94.4 | 94.5 | 97.3 | 92.3 | 90.1 | 88.3 | 94.5 |
| C#CCN[C@@H]1CCc2ccccc21 [Rasagiline mesylate] | 94.8 | 96.7 | 98.2 | 102 | 93.3 | 92.9 | 99.4 | 108 |
| NC(=O)c1ncn([C@@H]2O[C@H](CO)[C@@H](O)[C@H]2O)c1O [Mizoribine] | 103 | 109 | 115 | 108 | 111 | 104 | 103 | 110 |
| CC1CCc2c(N3CCC(O)CC3)c(F)cc3c(=O)c(C(=O)O)cn1c23 (configuration not stated) [Nadifloxacin] | 103 | 104 | 102 | 110 | 104 | 103 | 100 | 107 |
| COc1ccc2[nH]c([S+]([O-])Cc3ncc(C)c(OC)c3C)nc2c1 (configuration not stated) [Omeprazole] | 101 | 99.7 | 107 | 110 | 104 | 103 | 103 | 105 |
| Cc1cnc(C(=O)O)c[n+]1[O-] [Acipimox] | 105 | 104 | 109 | 116 | 101 | 104 | 107 | 108 |
| CC(=O)OCC(CCn1cnc2cnc(N)nc21)COC(C)=O [Famciclovir] | 101 | 104 | 100 | 113 | 106 | 106 | 105 | 121 |
| COc1ccc(Cl)cc1C(=O)NCCc1ccc(S(=O)(=O)NC(=O)NC2CCCCC2)cc1 [Glyburide] | 103 | 106 | 103 | 104 | 103 | 103 | 108 | 109 |
| Cc1ccc(Nc2nccc(N(C)c3ccc4c(C)n(C)nc4c3)n2)cc1S(N)(=O)=O [Pazopanib HCl] | 94.1 | 106 | 105 | 109 | 103 | 113 | 104 | 109 |
| CCOc1cc(CC(=O)N[C@@H](CC(C)C)c2ccccc2N2CCCCC2)ccc1C(=O)O [Repaglinide] | 84.4 | 97.2 | 109 | 109 | 67.6 | 110 | 114 | 115 |
| NC(=O)c1ncn([C@@H]2O[C@H](CO)[C@@H](O)[C@H]2O)c1N [Acadesine] | 90.2 | 102 | 102 | 116 | 103 | 103 | 110 | 117 |

| Structure (SMILES) | relative cell viability [1] | relative cell viability [2] | relative cell viability [3] | relative cell viability [4] | relative cell viability [5] | relative cell viability [6] | relative cell viability [7] | relative cell viability [8] |
| --- | --- | --- | --- | --- | --- | --- | --- | --- |
| NC(=O)N1c2ccccc2C=Cc2ccccc21 [Carbamazepine] | 97.1 | 103 | 105 | 106 | 103 | 103 | 95.1 | 109 |
| O=C1N=C(O)NC1(c1ccccc1)c1ccccc1 [Phenytoin sodium] | 96.1 | 96.2 | 95.6 | 111 | 94.5 | 101 | 101 | 107 |
| OCCN(CCO)c1nc(N2CCCCC2)c2nc(N(CCO)CCO)nc(N3CCCCC3)c2n1 [Dipyridamole] | 102 | 107 | 93.7 | 108 | 108 | 98.7 | 98 | 113 |
| COc1ccccc1N1CCN(CC(O)COc2cccc3ccccc23)CC1 (configuration not stated) [Naftopidil] | 103 | 101 | 104 | 101 | 102 | 100 | 102 | 103 |
| C[C@@H]1CC(=O)NN=C1c1ccc(NN=C(C#N)C#N)cc1 [Levosimendan] | 101 | 103 | 102 | 108 | 95.9 | 103 | 105 | 103 |
| CC1(C)S[C@@H]2[C@H](NC(=O)[C@H](N)c3ccc(O)cc3)C(=O)N2[C@H]1C(=O)O [Amoxicillin] | 104 | 103 | 111 | 114 | 104 | 100 | 106 | 108 |
| CCCCOc1ccc(OCCCN2CCOCC2)cc1 [Pramoxine HCl] | 106 | 110 | 110 | 118 | 110 | 107 | 97.5 | 119 |
| CC(C)C[C@H](NC(=O)[C@H](CCc1ccccc1)NC(=O)CN1CCOCC1)C(=O)N[C@@H](Cc1ccccc1)C(=O)N[C@@H](CC(C)C)C(=O)[C@@]1(C)CO1 [Carfilzomib] | 3.62 | 3.8 | 4.12 | 3.78 | 3.3 | 4.04 | 3.72 | 3.71 |
| N=C(N)Nc1ccc(C(=O)Oc2ccc3cc(C(=N)N)ccc3c2)cc1 [Nafamostat mesylate] | 103 | 104 | 108 | 105 | 105 | 110 | 111 | 107 |
| CCCCc1ncc(/C=C(\Cc2cccs2)C(=O)O)n1Cc1ccc(C(=O)O)cc1 [Eprosartan Mesylate] | 96.2 | 101 | 103 | 104 | 107 | 102 | 102 | 105 |
| CN(C)CCC(c1ccc(Cl)cc1)c1ccccn1 (configuration not stated) [Chlorpheniramine Maleate] | 87.2 | 101 | 98.4 | 117 | 101 | 114 | 105 | 121 |
| NC(=O)c1ncn([C@@H]2O[C@H](CO)[C@@H](O)[C@H]2O)n1 [Ribavirin] | 102 | 96.2 | 108 | 101 | 100 | 104 | 109 | 107 |
| CCOc1nc2cccc(C(=O)OCc3oc(=O)oc3C)c2n1Cc1ccc(-c2ccccc2-c2noc(=O)[nH]2)cc1 [Azilsartan Medoxomil] | 101 | 99.2 | 116 | 116 | 93.4 | 103 | 100 | 114 |
| COC(=O)C1=C(C)NC(C)=C(C(=O)OCCN(C)Cc2ccccc2)C1c1cccc([N+](=O)[O-])c1 (configuration not stated) [Nicardipine HCl] | 107 | 111 | 112 | 114 | 107 | 106 | 105 | 122 |
| CN(C)CCOc1ccc(/C(=C(/CCCl)c2ccccc2)c2ccccc2)cc1 [Toremifene Citrate] | 104 | 103 | 108 | 108 | 103 | 99.5 | 105 | 108 |
| Nc1nnc(-c2cccc(Cl)c2Cl)c(N)n1 [Lamotrigine] | 107 | 102 | 108 | 117 | 106 | 96.1 | 115 | 117 |
| C=C[C@]1(C)C[C@@H](OC(=O)CS[C@@H]2C[C@H]3CC[C@@H](C2)N3C)[C@]2(C)[C@H](C)CC[C@]3(CCC(=O)[C@H]32)[C@@H](C)[C@@H]1O [Retapamulin] | 104 | 104 | 105 | 108 | 98.3 | 97.1 | 89.2 | 81.7 |
| Oc1cc(O)c(Cl)cn1 [Gimeracil] | 99.3 | 101 | 100 | 104 | 97.8 | 101 | 101 | 105 |
| CC12CC3CC(C)(C1)CC(N)(C3)C2 [Memantine HCl] | 105 | 105 | 101 | 106 | 94.5 | 101 | 108 | 93.4 |
